# PubChem BioAssay (Tox21)
# Records with an inconclusive call do not appear. Calls of active or inactive are those of the source. Calls come from the whole dose curve; as a rule, active = well fitted inhibition curve with a large enough effect in the repeat runs; inconclusive = weak or mixed curves; inactive = no such curve, though single readings can be large or run the other way.
# Biological target: Cytochrome P450 2C9 (Homo sapiens) (UniProt P11712)
# Experiment: Cytochrome P450 Family 2 Subfamily C Member 9 (CYP2C9) small molecule antagonists: luciferase reporter qHTS assay (AID 1671198); note: nearly all actives have a fitted effect of over 50% in size
# Settings: P450-Glo CYP2C9 enzyme assay, luciferin luminescence; series mostly up to 115 µM; activity change, negative = inhibition: at the top concentration
# Outline: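 CYP2C9 activity was measured with a P450-Glo proluciferin substrate. Enzyme–substrate mix was held with compound for 10 min at room temperature, then NADPH regeneration solution was added for 1 h at 37C. Luciferin product was read as luminescence.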
# % is set by controls: 0 for no effect and ±100 for the full control effect; potency is the fitted concentration of half-maximal effect.
# Cytochrome P450 2C9 (Homo sapiens), sequence (P11712 whole entry, looked up): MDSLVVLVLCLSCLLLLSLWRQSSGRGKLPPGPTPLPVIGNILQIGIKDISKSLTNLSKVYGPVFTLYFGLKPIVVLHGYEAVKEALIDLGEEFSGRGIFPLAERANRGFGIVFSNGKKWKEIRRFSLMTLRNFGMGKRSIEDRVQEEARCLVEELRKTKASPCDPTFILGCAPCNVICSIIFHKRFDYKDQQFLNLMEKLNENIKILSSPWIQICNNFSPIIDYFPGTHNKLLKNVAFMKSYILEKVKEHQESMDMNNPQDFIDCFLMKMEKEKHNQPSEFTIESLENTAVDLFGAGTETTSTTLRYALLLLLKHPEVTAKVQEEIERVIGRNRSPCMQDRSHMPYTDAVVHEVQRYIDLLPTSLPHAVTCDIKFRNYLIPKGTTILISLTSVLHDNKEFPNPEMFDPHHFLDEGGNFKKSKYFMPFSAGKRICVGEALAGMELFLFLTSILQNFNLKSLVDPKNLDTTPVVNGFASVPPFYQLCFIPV
SMILES,Potency,"activity change, negative = inhibition"
O=S1(=O)OC(c2cc(Br)c(O)c(Br)c2)(c2cc(Br)c(O)c(Br)c2)c2ccccc21,16.3 µM (active),–
CN1C(=O)NC(=O)C(C)(C2=CCCCC2)C1=O (configuration not stated),–,-2.49% [at 53 µM] (inactive)
ClCCCCBr,–,3.16% (inactive)
Cc1ccccc1C(=O)Nc1cccc(OC(C)C)c1,22.4 µM (active),–
COc1ccc(-c2ccccc2)cc1NNC(=O)OC(C)C,2.62 µM (active),–
Cl/C=C\Cl,–,6% (inactive)
O=C(O)C(F)(F)C(F)(F)C(F)(F)C(F)(F)C(F)(F)C(F)(F)C(F)(F)C(F)(F)C(F)(F)F,2.83 µM (active),–
ClCc1cccc(Cl)c1,–,-3.2% [at 53 µM] (inactive)
CC(C)(C)c1cc([N+](=O)[O-])cc([N+](=O)[O-])c1O,17.8 µM (active),–
CCCCCCC#N,–,-8.02% (inactive)
S=C=NCc1ccccc1,36 µM (active),–
CC(C)(OO)c1ccccc1,39.9 µM (active),–
